An excerpt weighted towards active compounds, which were near 21% of everything screened.
DRD3 antagonist = antagonists of human D3 dopamine receptor. max response, negative = inhibition, %. 360,000 tested, 2.5% active. P35462. AID 652054. D3R cells, DiscoveRx beta-arrestin luminescence, antagonist mode; active compounds read low; in the data active = max response below about -50%; inconclusive = no clear call, values can overlap the other calls; note: % is set by controls: 0 for no effect and ±100 for the full control effect
Target sequence (P35462 whole entry, looked up): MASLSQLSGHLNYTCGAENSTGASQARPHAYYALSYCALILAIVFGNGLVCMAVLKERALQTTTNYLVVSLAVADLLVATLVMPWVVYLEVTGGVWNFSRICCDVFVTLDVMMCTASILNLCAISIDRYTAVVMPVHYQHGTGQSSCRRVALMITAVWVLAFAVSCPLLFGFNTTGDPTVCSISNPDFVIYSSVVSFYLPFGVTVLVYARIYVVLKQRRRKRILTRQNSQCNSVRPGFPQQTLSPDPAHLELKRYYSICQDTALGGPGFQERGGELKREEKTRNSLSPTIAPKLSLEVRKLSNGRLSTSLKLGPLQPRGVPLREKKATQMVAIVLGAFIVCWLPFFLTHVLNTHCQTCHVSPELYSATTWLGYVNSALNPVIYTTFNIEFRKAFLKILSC
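Cells plated overnight at 1500 cells/well, then exposed to library compounds with dopamine controls for 90 minutes at 37 degrees C. DiscoveRx reagent added for 30–60 minutes at room temperature; luminescence read, quantitative HTS format.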
ClpP mod = qHTS Assay for Activators of ClpP. purified B. subtilis ClpP, FRET peptide cleavage, 20 min. Potency, µM (titrated, usually from 57.5 µM), inactives show at the highest dose activity change, negative = active. 340,000 tested, 1.9% active; active = well fitted falling curve with a large enough effect; inconclusive = small, poorly fitted or top-dose-only effect; inactive = no such curve, though single readings can be large or run the other way; note: potency is the fitted concentration of half-maximal effect; the source files actives as falling curves though it sought activators and does not explain the sign; nearly all actives have a fitted effect of over 65% in size
Target sequence (P80244 whole entry, looked up): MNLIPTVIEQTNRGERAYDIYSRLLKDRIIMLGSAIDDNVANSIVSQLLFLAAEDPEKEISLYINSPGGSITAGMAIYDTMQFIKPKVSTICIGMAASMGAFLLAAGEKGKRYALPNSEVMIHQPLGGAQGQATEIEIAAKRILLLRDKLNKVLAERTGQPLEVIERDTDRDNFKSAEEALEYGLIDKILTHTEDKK
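ClpP 10 microg/mL final, pH 8 Tris/KCl buffer with BSA, glycerol, Tween-20; compound pinned in; FRET-FV substrate; RT 20 min; Ex320/Em430; ΔFRET vs ADEP 5.8 microM, DMSO, no enzyme.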
TDP1 cell noCPT = qHTS for Inhibitors of human tyrosyl-DNA phosphodiesterase 1 (TDP1): qHTS in cells in absence of CPT. DT40 Tdp1-/- hTDP1 cells, no CPT, ATP luminescence, 48 h. Potency, µM (top dose mostly 46.2 µM), inactives show top-dose activity change, negative = growth inhibition, actives largely listed as inhibitors. 420,000 tested, 15% active; note: potency is the fitted concentration of half-maximal effect; % is set by controls: 0 for no effect and ±100 for the full control effect; nearly all actives have a fitted effect of over 55% in size
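Compound effects on proliferation are scored in DT40 Tdp1-/-;hTDP1 cells in the absence of CPT. ATP levels (CellTiter-Glo luminescence) are recorded after a ≥48 hr, 37 °C incubation.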
TDP1 cell CPT = growth inhibition of DT40 Tdp1-/-;hTDP1 cells with camptothecin (screen for TDP1 inhibitors) | chicken DT40 Tdp1-/-;hTDP1 cells + 20 nM CPT, ATP luminescence, 48 h | Potency, µM (series often up to 46.2 µM), without a hit: at the highest dose activity change, negative = growth inhibition, hits mostly inhibitors | 420,000 tested, 12% active | AID 686979; note: potency is the fitted concentration of half-maximal effect; % is set by controls: 0 for no effect and ±100 for the full control effect; nearly all actives have a fitted effect of over 55% in size
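Chicken DT40 Tdp1-/- cells stably complemented with human TDP1 were seeded at 400 cells/well in medium containing 20 nM camptothecin, exposed to pin-transferred compounds, and grown at 37 °C for at least 48 hr. Viability was read as ATP luminescence.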
IL-1B inflam inh = inhibitors of inflammasome signaling (IL-1 beta secretion) | AID 743279 | 360,000 tested, 4.7% active | THP-1 LPS/ATP IL-1B secretion, AlphaLISA, 16 h; active compounds read low | activity change, % at 57.5 µM; in the data active = activity change below about -50%; inconclusive = mostly about -30% to -49%; note: % is set by controls: 0 for no effect and ±100 for the full control effect
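Secreted IL-1B measured by AlphaLISA bead assay after 16 h compound exposure of THP-1 cells; compounds (final up to 57.5 uM) added 1 h before LPS (250 ng/mL) and ATP (1.25 mM) stimulation; lower signal means less secretion.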
DRD3 agonist = agonists of human D3 dopamine receptor | P35462 | D3R DiscoveRx beta-arrestin cells, luminescence, 90 min | max activation, % | 410,000 tested, 0.58% active | AID 652048; in the data active = max activation above about 30%; note: 0% is about no effect
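Cells at 1500/well, incubated overnight, then treated with pinned compounds (dopamine as control) for 90 min at 37 degrees C. DiscoveRx reagent added for 30 - 60 minutes at room temperature; luminescence read.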
An asterisk follows results filed as active; i = inactive; ? = inconclusive; . = no result shown; [ ] = another dose, or the depositor's remark. Unless noted, calls come from the whole dose curve; as a rule, active = well fitted inhibition curve with a large enough effect; inconclusive = small, poorly fitted or top-dose-only effect; inactive = flat fitted curve, though single readings scatter.

SMILES | DRD3 antagonist | ClpP mod | TDP1 cell noCPT | TDP1 cell CPT | IL-1B inflam inh | DRD3 agonist
COc1ccc(N=c2cc(-c3ccc(O)cc3)oc3ccccc23)cc1 | -3.3 | . | ? | ? | -98.2* | 1.0
O=S(=O)(c1ccccc1)N1CCC2(CCCN(c3ccccn3)C2)CC1 | . | . | 20.6µM* | ? | . | .
COc1ccccc1NC(=O)CN(c1ccc(C23CC4CC(CC(C4)C2)C3)cc1)S(C)(=O)=O | -9.9 | -2.9% | 14.6µM* | 13µM* | -2.2 | -8.7
Cc1c(C)c2c(OCC(=O)N3CCC(C(N)=O)CC3)cc3c(c2oc1=O)CCC(C)(C)O3 | -12.3 | 4.8% | ? | -25.9% | -11.0 | -19.5
CCc1ccc(-n2nc(CO)c(C(=O)NCCCCc3ccccc3)n2)cc1 | . | ? | -17.9% | 7.1% | . | 11.8
C=CCn1cnc2c(c1=O)c1nc3ccccc3nc1n2/N=C/c1ccccn1 | 8.3 | ? | 20.6µM* | 16.4µM* | -64.9* | -1.2
O=C(Nc1ccccc1C(=O)NCc1ccco1)c1ccco1 | -7.4 | -10.5% | 1.0% | -1.2% | -9.0 | -3.5
CC(C)CC(=O)N1C/C=C\C[C@@H](c2ccc(Cl)cc2)N(Cc2ccc(Cl)cc2)C(=O)[C@@H]1Cc1ccccc1 | . | 0.6% | 12.6µM* | 10µM* | . | .
Cc1ccc(C)c2c1NC(C(=O)O)C1CC=CC21 (centres undefined) | . | -17.6% | ? | ? | . | .
Cc1ccc2cc(NC(=O)C3(C)CCN(C)C3)ccc2n1 (centres undefined) | 0.0 | ? | 4.1% | -21.4% | 18.8 | 8.3
Cc1ccc(CN(Cc2cccn2-c2nnc(N3CCCC3=O)s2)C(=O)Nc2ccc(F)cc2)cc1 | . | ? | ? | ? | . | -13.2
CCCCC[C@@H](/C=C/C1C(=O)C=C[C@H]1C/C=C\CCCC(=O)OC)OC(C)=O (some centres undefined) | -13.9 | 0.8% | 6.51µM* | 9.2µM* | -100.9* | 8.3
COC(=O)c1cc(COc2ccc3oc(C)c(C(=O)OC)c3c2)c(C)o1 | 52.4 | -18.0% | ? | ? | 3.9 | 76.0*
Cc1ccc(-c2nc3c(C)cccn3c2Nc2ccccc2C)s1 | . | ? | ? | 20.6µM* | . | 5.7
Cc1nc2nc3c(c(=O)n2[nH]1)CCC3 | 15.5 | -1.1% | -2.1% | -8.3% | -10.4 | -5.4
COCCCn1c2nc3ccccc3nc2c2c(=O)n(Cc3ccc(Cl)cc3)cnc21 | 20.6 | -13.1% | 18.4µM* | ? | -15.2 | -2.6
CN1CCN(NC(=O)c2cccc(C(F)(F)F)c2)CC1 | 9.9 | . | -9.6% | 2.4% | -5.2 | -7.7
CCc1ccccc1NC(=O)c1cc(S(=O)(=O)N2CCCc3ccccc32)ccc1F | . | -1.0% | 18.4µM* | 16.4µM* | . | 11.1
O=C(Nc1cc([N+](=O)[O-])c2[nH]c(=O)c3ccccc3c2c1)C(F)(F)F | -11.9 | 31.6µM* | 1.84µM* | 0.291µM* | -4.9 | -1.8
c1ccc2c(C[C@@H]3CNCCN3CCC34CC5CC(CC(C5)C3)C4)cccc2c1 | 12.4 | -1.5% | ? | 18.4µM* | 10.2 | 0.1
Cc1cc(C)nc(-n2ncc3c2CC(c2ccccc2)CC3=O)n1 (centres undefined) | 6.1 | . | ? | -15.7% | 90.1 | -5.4
COC(=O)CSc1nnc(-c2ccccc2OC)o1 | -3.5 | -2.1% | -0.9% | -16.6% | 17.2 | 7.6
CN1C=CC(=CC=C2C=CC(=O)C=C2)C=C1 | -0.2 | -3.0% | 2.6% | 2.2% | -14.8 | -0.4
Cc1ccc(CC(=O)NCc2ccc(F)cc2)cc1 | -8.5 | . | 4.61µM* | 4.11µM* | 0.0 | -5.9
Cn1cccc1/C=N/N1CCN(Cc2ccccc2)CC1 | -9.4 | -0.7% | -27.8% | -0.6% | -16.2 | -17.4
SMILES | DRD3 antagonist | ClpP mod | TDP1 cell noCPT | TDP1 cell CPT | IL-1B inflam inh | DRD3 agonist
CCOC(=O)CCNC(=O)N1CCCC(Cc2ccccc2)(C(=O)OCC)C1 (centres undefined) | 1.2 | -1.6% | -4.8% | ? | 0.8 | 5.8
COc1cc2c(cc1OC)C(c1cccs1)N(C(=O)c1cccnc1)CC2 (centres undefined) | -2.1 | . | 2.91µM* | 4.61µM* | 49.5 | 17.1
Cc1cccc(N2CCN(C(=O)Cn3ccc4ccccc4c3=O)CC2)c1C | 0.9 | -9.1% | ? | 12.6µM* | -6.9 | 0.6
CCC(C)/C(C)=N/NC(=O)c1ccc(CSc2nc3ccccc3s2)cc1 (centres undefined) | 31.3 | -4.4% | 23.1µM* | 14.6µM* | 75.4 | 15.2
c1ccc(-c2cc3nc(NCC4CC4)nc(NCC4CCCCC4)c3s2)cc1 | 0.0 | 20µM* | 2.91µM* | 4.61µM* | -108.6* | -0.9
Cc1nc2nc(NCc3ccc(Cl)cc3)[nH]n2c(=O)c1Cc1ccccc1 | . | -2.4% | -15.2% | -18.4% | . | -4.4
COc1ccc(OC)c(NC(=S)NN2CCN(C)CC2)c1 | -21.4 | 0.2% | -21.9% | -3.3% | -24.1 | -5.4
Cc1ccc(S(=O)(=O)NC(=O)c2ccc(Br)o2)cc1 | 8.3 | 1.5% | -19.6% | -24.1% | 24.8 | 53.5*
O=C(Nc1ccc(NC(=O)C2CCCN2C(=O)OCc2ccccc2)cc1)c1ccco1 (centres undefined) | -14.2 | -2.1% | ? | -16.4% | -0.6 | -9.2
Cc1ccc(S(=O)(=O)c2c(Nc3cc(F)ccc3F)sc(C(=O)c3ccc(F)cc3)c2N)cc1 | . | -22.6% | 16.4µM* | 20.6µM* | . | 3.0
COCCn1c(=S)[nH]c2cc(C(=O)N3CCN(C4CCCCC4)CC3)ccc2c1=O | ? | 1.4% | ? | ? | 23.8 | -4.8
O=C(COC(=O)C1CC2CCCC(C1)C2=O)Nc1ccccc1 (centres undefined) | 4.0 | 8.9% | 0.6% | -18.3% | 11.2 | 0.2
CCOC(=O)N1CCN(C(=O)CSc2nnc(-c3cc(OC)cc(OC)c3)o2)CC1 | -24.3 | -1.2% | ? | -7.0% | -8.3 | 3.7
CC(C)N1CCN(CC2COc3ccccc3O2)CC1 (centres undefined) | -50.0* | -0.3% | -9.2% | -0.3% | -3.7 | 2.7
CCOc1ccc(-c2csc(/C(C#N)=C\c3ccc(O)c([N+](=O)[O-])c3)n2)cc1 | 9.1 | 1.5% | 4.61µM* | 3.66µM* | -6.2 | 13.2
CCc1nc2ccc(C(=O)N(C)C(C)C)cn2c1N(CC)Cc1cccc(Br)c1 | 12.3 | -3.7% | 14.6µM* | ? | -7.8 | 5.0
O=C(CC1(O)C(=O)N(Cc2ccccc2Cl)c2ccccc21)c1ccco1 (centres undefined) | -6.5 | 0.7% | 3.66µM* | 3.26µM* | 34.7 | 0.4
